Results from PubChem BioAssay (Tox21).
Activity calls are given as the source filed them. Calls follow the shape of the full dose curve.

Biological target: Estrogen receptor (Homo sapiens) (UniProt P03372)
Assay: qHTS assay to identify small molecule agonists of the estrogen receptor alpha (ER-alpha) signaling pathway in the presence of an antagonist (AID 1259383); also: top concentration of the series differs between compounds; nearly all actives have a fitted effect of over 15% in size
Details: VM7Luc4E2 cells, ERE-luciferase, +ICI-182,780, 22 h; series mostly up to 92.4 µM; activation: at the top concentration
Source text: National Center for Advancing Translational Sciences [NCATS] NIH Chemical Genomics Center [NCGC] U.S. Environmental Protection Agency [EPA] National Institutes of Environmental Health Sciences [NIEHS] National Toxicology Program [NTP] Assay overview: Estrogen receptor (ER), a member of nuclear hormone receptor plays an important role in development, metabolic homeostasis and reproduction. Two subtypes of ER, ER-alpha and ER-beta, have similar expression patterns with some uniqueness in both types. Endocrine disrupting chemicals (EDCs) and their interactions with steroid hormone receptors like ER causes disruption of normal endocrine function. Therefore, it is important to understand the effect of environmental chemicals in ER signaling pathway. For identifying ER agonists, VM7Luc4E2 cell line has been used in the current assay. VM7Luc4E2 cell line (provided by Denison MS, University of California) endogenously expresses full-length ER-alpha and is stably transfected with a plasmid containing four estrogen responsive elements (ERE) upstream of a luciferase reporter gene. This current screening for measuring luciferase reporter gene activity using VM7Luc4E2 cells against Tox21 10K library collection is a confirmation study on agonist mode screening in presence of ER-antagonist (ICI-182,780) at 10.0nM final concentration.
Assay Protocol Summary: VM7Luc4E2 cells were cultured in phenol red free assay medium containing 10% charcoal stripped FBS for 5 days prior to the assay. The cells were dispensed at 4,000 cells in 4uL of assay medium per well into white wall/solid-bottom 1536-well plates (Corning Life Sciences, Corning, NY) using a Multidrop Combi (Thermo Fisher Scientific Inc., Waltham, MA) dispenser. After the assay plates were incubated at 37C and 5% CO2 for 24hr, 1uL of 10.0nM (final concentration) ICI-182,780 or assay buffer was added using two separate tips of Flying Reagent Dispenser (FRD, Aurora Discovery, San Diego, CA). Then 23nL of compounds dissolved in DMSO at 15 concentrations and positive controls or DMSO only was transferred to the assay plates by a Pintool station (Wako, San Diego, CA). The assay plates were incubated at 37C and 5% CO2 for 22hr. For luciferase read, 4uL/well ONE-Glo reagent (Promega Corporation, Madison, WI) was added to each well using FRD and after 30min incubation at room temperature, luminescence signal was measured on ViewLux plate reader (PerkinElmer, Shelton, CT).
% is scaled to controls: 0 for no effect and ±100 for the full control effect.

Estrogen receptor (Homo sapiens), sequence (P03372 whole entry, looked up): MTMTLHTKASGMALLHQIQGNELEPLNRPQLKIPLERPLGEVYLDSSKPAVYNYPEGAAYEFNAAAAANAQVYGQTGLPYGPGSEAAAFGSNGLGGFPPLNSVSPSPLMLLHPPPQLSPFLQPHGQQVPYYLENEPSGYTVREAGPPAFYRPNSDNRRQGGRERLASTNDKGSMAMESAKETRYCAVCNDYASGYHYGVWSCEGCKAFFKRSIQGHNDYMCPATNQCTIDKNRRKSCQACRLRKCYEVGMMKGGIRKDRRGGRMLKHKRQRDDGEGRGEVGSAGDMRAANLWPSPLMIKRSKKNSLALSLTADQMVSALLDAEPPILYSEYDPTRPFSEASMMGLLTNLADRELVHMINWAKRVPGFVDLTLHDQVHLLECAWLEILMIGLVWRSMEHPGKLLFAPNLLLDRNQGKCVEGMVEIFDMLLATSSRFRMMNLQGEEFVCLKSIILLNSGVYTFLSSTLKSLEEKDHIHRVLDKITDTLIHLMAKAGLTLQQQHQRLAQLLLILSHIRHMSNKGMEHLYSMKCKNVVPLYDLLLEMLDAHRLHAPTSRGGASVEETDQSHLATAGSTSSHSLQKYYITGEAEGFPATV

SMILES	activation	Potency
CCOC(=O)COc1ccc(C)cc1	-2.19% (inactive)	
O=C1NCCN1CCN1CCC(c2cn(-c3ccc(F)cc3)c3ccc(Cl)cc23)CC1	-0.0321% [at 42.5 µM] (inactive)	
O=C(Nc1ccc(Cl)c(Cl)c1)c1cc(Cl)cc(Cl)c1O	1.4% (inactive)	
C=C1C(C)(C)[C@@]2(Cl)C(Cl)[C@]1(Cl)C(Cl)(Cl)C2(Cl)Cl (stereo not given in full)	-1.15% (inactive)	
O=C1C=CC(=O)N1c1ccccc1	-14.3% (inactive)	
CC=O	-15.2% (inactive)	
CCCC(=O)OCC(COC(=O)CCC)OC(=O)CCC	-0.372% (inactive)	
CC1CCCCN1CCCOC(=O)c1ccc(OC2CCCCC2)cc1 (stereo not given)	-0.207% [at 42.5 µM] (inactive)	
CCCCCCCCCCCCCCCC	1.35% (inactive)	
O=S(=O)(O)CCCN1CCOCC1	-0.87% (inactive)	
O=C1Nc2ccc(Cl)cc2[C@@](C#CC2CC2)(C(F)(F)F)O1	-1.28% [at 42.5 µM] (inactive)	
C=C[C@](C)(O)CC[C@@H]1[C@@]2(C)CCCC(C)(C)[C@@H]2CC[C@@]1(C)O	-2.86% (inactive)	
Oc1ccc(-c2ccccc2)c(Cl)c1	8.14% (inactive)	
Cn1cnc2ncnc(N)c21	-2.35% [at 42.5 µM] (inactive)	
c1ccc(Nc2cccc3ccccc23)cc1		inactive
CC1=C(/C=C/C(C)=C/C=C/C(C)=C/C(=O)Nc2ccc(O)cc2)C(C)(C)CCC1		inactive
O=C1c2c(O)ccc([N+](=O)[O-])c2C(=O)c2c([N+](=O)[O-])ccc(O)c21	-14% (inactive)	
Clc1nc2ccccc2s1	-0.37% (inactive)	
CO[Si](CCCNCCNCCN)(OC)OC	0.774% (inactive)	
Cc1nc(Nc2ncc(C(=O)Nc3c(C)cccc3Cl)s2)cc(N2CCN(CCO)CC2)n1	-2.98% [at 42.5 µM] (inactive)	

SMILES	activation	Potency
c1ccc(Sc2ccccc2)cc1	-0.186% (inactive)	
CCCCCCOc1cc(C)c(O)c(C)c1C	-0.296% (inactive)	
O=S(O)O	-0.842% [at 19 µM] (inactive)	
Brc1ccccn1	-0.278% (inactive)	
C[C@@]12C(=O)OC(=O)[C@]1(C)C1CCC2O1	-8.53% [at 42.5 µM] (inactive)	
CCC(=O)CC(C)CC (stereo not given)	-1.38% [at 0.349 µM] (inactive)	
CCCCOC(=O)C(C)CC (stereo not given)	-1.39% (inactive)	
CC(C)(C)c1cc(/C=C2\SC(=N)NC2=O)cc(C(C)(C)C)c1O	2.04% (inactive)	
CC1=CP(=O)(c2ccccc2)CC1 (stereo not given)	-3.6% (inactive)	
CCCCCCCCCCCCCc1ccccc1	-0.0232% [at 42.5 µM] (inactive)	
Cc1cnccn1	-0.0863% (inactive)	
C=C(C)CCCC	-2.31% (inactive)	
CCC(C)C(=O)OC (stereo not given)	-1.55% (inactive)	
Clc1cccnc1	0.0934% (inactive)	
CCc1cccc(C)c1	-0.3% (inactive)	
O=Cc1ccc(F)cc1	1.22% (inactive)	
CCOC(=O)C1=C(C)NC(C)=C(C(=O)OCC)C1c1ccccc1/C=C/C(=O)OC(C)(C)C	-1.42% [at 42.5 µM] (inactive)	
CCN(CC)CCNc1ccc(CO)c2sc3ccccc3c(=O)c12	-0.751% [at 42.5 µM] (inactive)	
C/C=C/C(=O)Oc1c(CCCCCC(C)C)cc([N+](=O)[O-])cc1[N+](=O)[O-]	-15.4% (inactive)	
CC[N+](CC)(CC)Cc1ccccc1	-1.46% (inactive)	
